Assay outcomes: PubChem, National Center for Advancing Translational Sciences (NCATS)
CHX counter = Cycloheximide Counterscreen for Small Molecule Inhibitors of Shiga Toxin; cell reporter, cycloheximide protein synthesis inhibition counterscreen; max response, %; 12% of 300,000 active; in the data active = max response mostly above about 13%, no sharp cut-off; inactive = mostly below about 14%; note: read at 38.3 µM for the half of the compounds with a filed dose; 0% is about no effect
LmPK inh = qHTS Assay for Inhibitors of Leishmania Mexicana Pyruvate Kinase (LmPK). Q27686. purified LmPK, Kinase-Glo ATP luminescence, 1 h. Potency, µM (top dose mostly 57.5 µM), for inactives: at the highest dose activity change, negative = inhibition, usual class: inhibitors. 0.37% of 290,000 active; note: potency is the fitted concentration of half-maximal effect; % is set by controls: 0 for no effect and ±100 for the full control effect
Target sequence (Q27686 whole entry, looked up): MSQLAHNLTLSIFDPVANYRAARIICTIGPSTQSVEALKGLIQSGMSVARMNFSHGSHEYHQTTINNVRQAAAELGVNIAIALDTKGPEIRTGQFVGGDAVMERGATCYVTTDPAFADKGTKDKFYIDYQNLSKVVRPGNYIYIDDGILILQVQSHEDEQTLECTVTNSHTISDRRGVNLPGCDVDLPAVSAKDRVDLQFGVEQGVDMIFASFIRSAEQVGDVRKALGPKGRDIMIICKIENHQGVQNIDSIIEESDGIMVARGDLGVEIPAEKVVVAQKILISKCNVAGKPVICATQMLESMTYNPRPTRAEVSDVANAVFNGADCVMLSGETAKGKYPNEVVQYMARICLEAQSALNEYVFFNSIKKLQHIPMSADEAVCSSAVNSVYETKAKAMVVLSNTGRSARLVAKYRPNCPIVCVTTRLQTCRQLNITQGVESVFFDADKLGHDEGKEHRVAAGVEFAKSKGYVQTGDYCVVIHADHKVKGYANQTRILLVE
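qHTS format; LmPK 0.1 nM; substrates PEP 0.5 mM and ADP 0.1 mM. One-hour room-temperature incubation, then coupled luciferase luminescence; 0.5 nM enzyme wells mark activation.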
SARS PLpro yeast = qHTS of Yeast-based Assay for SARS-CoV PLP. S. cerevisiae expressing SARS-CoV PLpro, growth rescue. 0.19% of 330,000 active. Potency, µM (titrated, usually from 32.9 µM), for inactives: at the top dose activity, positive = growth rescue, hits mostly activators; calls by dose curve; note: potency is the fitted concentration of half-maximal effect; 0% is about no effect; nearly all actives have a fitted effect of over 55% in size
NS1 function inh = qHTS Assay for Inhibitors of Influenza NS1 Protein Function; Potency, µM (titrated, usually from 46.1 µM), for the others: top-dose activity, positive = more growth; 0.4% of 270,000 active; AID 2326, 2010; calls by dose curve; note: potency is the fitted concentration of half-maximal effect; actives are rising curves; nearly all actives have a fitted effect of over 50% in size
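Growth recovery, yeast-based: influenza A NS1 expressed in S. cerevisiae causes slow growth, and suppressors are detected by OD600. The parent strain without NS1 is used as positive control.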
Tb PYK inh = qHTS of Trypanosoma Brucei Inhibitors. pyruvate kinase (Trypanosoma brucei), Q57TT1. 0.12% of 410,000 active. AID 624173, 2012. TbPYK enzyme, Kinase-Glo Plus ATP luminescence, 45 min. Potency, µM (titrated, usually from 76.8 µM), for the others: at the highest dose activity, negative = inhibition, hits mostly inhibitors; note: potency is the fitted concentration of half-maximal effect; % is set by controls: 0 for no effect and ±100 for the full control effect; nearly all actives have a fitted effect of over 50% in size
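Screened from lowest to highest concentration, compounds were pinned into TbPYK/substrate mixtures, and ADP (130 uM final) was added. Plates sat at room temperature for 45 min prior to Kinase-Glo Plus detection by luminescence.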
Shiga inhibitor = A qHTS for Small Molecule Inhibitors of Shiga Toxin. Vero cells, Shiga toxin protein synthesis inhibition reporter. inhibition, % at 38.7 µM. 9.2% of 290,000 active; in the data active = inhibition mostly above about 28%, no sharp cut-off; inactive = mostly below about 43%; note: 0% is about no effect
Active calls of the source: *; ? = inconclusive; . = not tested or not shown; + = active, no number; [ ] = another dose, or the depositor's remark. This is one part of a sample in which hits are shown more often than they occur. Unless noted, calls come from the whole dose curve; as a rule, active = well fitted curve in the direction sought with a large enough effect; inconclusive = small, poorly fitted or top-dose-only effect, or another doubt; inactive = no such curve, though single readings can be large; an effect the other way counts as inactive or inconclusive.

SMILES	CHX counter	LmPK inh	SARS PLpro yeast	NS1 function inh	Tb PYK inh	Shiga inhibitor
CC(=O)c1c(C)n(-c2ccc(Cl)cc2)c2ccc(OC(=O)COc3ccccc3)cc12	.	.	.	.	-7.2%	.
COc1ccccc1C(=O)NNC(=O)c1ccccc1Br	13.3*	-6.3%	1.7%	-0.4%	4.3%	.
Cc1cc(C)n(-c2ccc(C(=O)Nc3ccc4c(c3)OCCO4)cc2)n1	45.4*	-3.4%	-10.7%	-41.3%	7.5%	100.0*
CCn1c(/C=C/c2cc[n+](C)cc2)nc2ccccc21	-1.1	-3.7%	1.9%	15.0%	-11.0%	-7.0
c1ccc(-c2noc(-c3ccc4ccccc4c3)n2)cc1	54.8*	-14.2%	6.8%	-8.4%	-0.3%	104.6*
CCc1cccc(NC(=O)COC(=O)C2COc3ccccc3O2)c1 (configuration not stated)	.	.	.	.	1.5%	.
CCOC(=O)CN1N=C(/C=C/c2ccc(C(C)C)cc2)CCC1=O	34.9*	-6.0%	-8.7%	.	-0.2%	36.8
Clc1cccc(/C=N/N2CCN(Cc3ccccc3)CC2)c1	20.8*	1.5%	24.4%	-1.7%	0.4%	50.9
Cc1cccc(NC(=O)c2cc(-c3cc(C)ccc3O)n[nH]2)c1	39.6*	1.0%	-1.1%	3.4%	-3.7%	108.4*
CC(=O)Nc1nnc2n1CCS2	.	.	.	.	3.1%	.
CCC(=O)N1CCc2cc(S(=O)(=O)CCC(=O)Nc3ccc(Cl)c(C(F)(F)F)c3)ccc21	.	.	.	.	-6.8%	.
CCN(CC)S(=O)(=O)c1cccc(C(=O)Nc2cccc(C)c2)c1	26.6*	6.2%	-3.0%	0.2%	-1.4%	25.1
O=C1c2cccc3cc([N+](=O)[O-])cc(c23)C(=O)N1c1nncs1	.	.	.	.	-8.1%	.
c1ccc(-c2csc(Nc3cccnc3)n2)nc1	35.3*	0.0%	-4.6%	-36.7%	-1.0%	44.0*
O=C1C(Cl)=C(NCCN2CCOCC2)C(=O)c2ncccc21	-21.5	.	.	.	.	-28.5
CC(C)(C)CC(=O)O/N=C(\N)c1ccccn1	40.1*	-4.8%	20.2%	-4.3%	-18.3%	30.2
Fc1ccccc1NC(=S)NCCc1ccccc1	39.0*	1.2%	6.9%	-18.1%	-5.5%	59.4*
C/C(=N\N1CCCCCC1)c1c(O)n(-c2ccccc2)c(=O)[nH]c1=O	0.2	-3.8%	-10.0%	6.2%	1.8%	-2.2
CC1(C)OC(=O)C(=Cc2ccc(-c3ccc(S(N)(=O)=O)cc3)o2)C(=O)O1	10.6	-0.8%	0.2%	.	22.4µM*	18.0
Cn1cnc2c(oc3ccccc32)c1=O	.	.	.	.	-5.9%	.
COc1ccc(NC(=O)Nc2ccccc2C(N)=O)cc1OC	18.9	?	.	?	2.5%	8.9
COc1ccc2nc(NC(=O)CCc3ccc(OC)c(OC)c3)sc2c1	30.3*	-0.9%	-0.4%	.	5.4%	29.6
Cc1cc(NC(=O)CSc2nnc(-c3ccc(O)cc3)o2)no1	+	-3.2%	-1.0%	-2.1%	3.8%	52.2*
Cc1ccc(NC(=O)OC(C)CNC(=O)Oc2cccc(C)c2)cc1 (configuration not stated)	38.1*	9.9%	0.3%	.	1.5%	73.9*
CC(C)(CNc1ccc(S(=O)(=O)C(F)(F)F)cc1[N+](=O)[O-])N1CCOCC1	35.4*	-10.0%	-1.0%	-3.9%	-1.0%	30.6*
CC12CCC(C(=O)Nc3nc4ccccc4s3)(OC1=O)C2(C)C (configuration not stated)	28.8*	-1.6%	-0.1%	0.4%	-2.8%	85.4*
COC(=O)C1=C(C(=O)OC)[C@@H]2N(C)c3ccccc3[C@@]23C[C@@H](CO)N(C(=O)c2cc(C)oc2C)C3=N1	.	-3.0%[11.5 µM]	.	.	.	.
